Only a selection was taken, and hits are over-represented in it overall.
PGK inhibitor: qHTS Assay to Find Inhibitors of Phosphoglycerate Kinase | PGK/GAPDH coupled, Kinase-Glo luminescence, 60 min | Potency, µM (highest dose often 57.5 µM), inactives show top-dose activity change, negative = inhibition, actives largely listed as inhibitors | 380,000 tested, 0.043% active; further: potency means the concentration at half of the fitted maximal effect; nearly all actives have a fitted effect of over 60% in size
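Luminescent ATP detection (Kinase-Glo Plus) follows a 60-minute room-temperature incubation, with wells lacking PGK as controls. Buffer: 100 mM TEA (pH 7.6), 5 mM MgCl2, 0.01% Tween-20. Coupling enzyme GAPDH (100 nM final) supplies unstable 1,3-BPG in-well.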
PI4K2A inh: qHTS for small molecular inhibitors of PI4K2A; purified PI4K2A, ADP-Glo luminescence, 1 h; stronger effect = lower value; activity change, negative = inhibition, % at 76.9 µM; 420,000 tested, 0.13% active; in the data active means activity change below about -50%; inconclusive means mostly about -30% to -49%;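 further: -100% = wells without enzyme as full effect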
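In this quantitative HTS, ADP production by PI4K2A was quantified luminescently after 1 h at ambient temperature; 100 microM adenosine served as plate-quality control.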
PI5P4K alpha inh: qHTS for Inhibitors of phosphatidylinositol 5-phosphate 4-kinase (PI5P4K); PI5P4Kalpha enzyme, ADP-Glo luminescence, 60 min; stronger effect = lower value; max response, %; 330,000 tested, 1.2% active; AID 652105, 2013; active means max response of -50% or lower; inconclusive means between -30% and -50%; inactive means -30% or higher; further: value at the top dose of about 77 µM
Target sequence (P48426 whole entry, looked up): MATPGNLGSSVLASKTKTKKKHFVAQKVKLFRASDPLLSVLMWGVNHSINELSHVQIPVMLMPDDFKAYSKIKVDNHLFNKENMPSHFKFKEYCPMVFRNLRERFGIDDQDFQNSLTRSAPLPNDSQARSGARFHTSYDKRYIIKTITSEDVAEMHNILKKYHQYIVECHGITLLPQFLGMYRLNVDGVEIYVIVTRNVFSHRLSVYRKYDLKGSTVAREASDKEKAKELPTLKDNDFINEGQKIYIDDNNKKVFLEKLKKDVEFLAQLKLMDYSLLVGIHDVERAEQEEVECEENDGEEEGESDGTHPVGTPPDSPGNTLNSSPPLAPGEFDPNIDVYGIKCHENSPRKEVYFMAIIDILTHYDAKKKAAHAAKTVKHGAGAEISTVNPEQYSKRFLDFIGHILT
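PI5P4Kalpha ADP-Glo assay; 5 microM ATP final; 60 min RT reaction; HEPES pH 7.4/EGTA/CHAPS, 5% DMSO; controls lacking substrate or enzyme; luminescent end-point.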
Tb PFK block: qHTS Assay to Find Inhibitors of T. brucei phosphofructokinase | ATP-dependent 6-phosphofructokinase (Trypanosoma brucei brucei), O15648 | T. brucei PFK, ADP-Glo luminescence | Potency, µM (doses to about 57.5 µM), inactives show top-dose activity, negative = inhibition, usual class: inhibitors | 330,000 tested, 0.17% active | AID 485367, 2010;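 further: potency means the concentration at half of the fitted maximal effect; 0% = uninhibited 1x PFK enzyme wells and -100% = no-enzyme wells; nearly all actives have a fitted effect of over 60% in size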
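PFK 1.25 nM, F6P 0.5 mM, ATP 0.1 mM, 0.1 M TEA pH 8.0, 5 mM MgCl2, 0.01% Tween20, 0.1% BSA; 45 min RT. ADP-Glo readout. qHTS titration up to 57 uM; curves fitted, compounds curve-classed.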
Pin1 inh: qHTS Assay to Find Inhibitors of Pin1 | Peptidyl-prolyl cis-trans isomerase NIMA-interacting 1 (Homo sapiens), Q13526 | Pin1 FP peptide displacement, HiFluor488, 10 min | Potency, µM (doses to about 115 µM), for inactives: top-dose activity, negative = inhibition, usual class: inhibitors | 390,000 tested, 0.009% active | AID 504891, 2011; active means well fitted inhibition curve with a large enough effect in the polarisation, with a control signal flat, not every such curve was filed as active; inconclusive means small, poorly fitted or top-dose-only effect, or effect the other way, or a change in a side signal; inactive means no such curve, though single readings can be large or run the other way; the % refers to the polarisation; further: potency means the concentration at half of the fitted maximal effect
ADP-Glo interf: qHTS for Inhibitors of PI5P4K: ADP-Glo counter assay; shares compounds with PI5P4K alpha inh; ADP-Glo detection counter-screen, luciferase luminescence, no enzyme; Potency, µM (top dose mostly 76.9 µM), without a hit: at the top dose activity change, negative = inhibition, usual class: inhibitors; 1,100 tested, under 10 active; AID 743285, 2014
The depositor's hits bear a star. Unless noted, the call rests on the fitted dose curve; in most records, active means well fitted curve in the direction sought with a large enough effect; inconclusive means small, poorly fitted or top-dose-only effect, or another doubt; inactive means no such curve, though single readings can be large; an effect the other way counts as inactive or inconclusive. Unless noted, on the % scale 0 is the no-effect control and ±100 the full control effect.

Screening O=C(/C=C/c1ccco1)Nc1ccccc1N1CCCCC1 returned PI4K2A inh 0, PI5P4K alpha inh -7, Tb PFK block -1% and Pin1 inh 5%.
For COc1ccccc1N(CC(=O)NCc1ccco1)S(=O)(=O)c1ccc(C)cc1 the results were PGK inhibitor inconclusive, PI4K2A inh -13, PI5P4K alpha inh -80*, Tb PFK block inconclusive and ADP-Glo interf -2%.
`O=[N+]([O-])c1ccc(S(=O)(=O)N2CCC3(CC2)OCCN3S(=O)(=O)c2cccs2)cc1` gave PGK inhibitor 3%, PI4K2A inh -2, PI5P4K alpha inh -4, Tb PFK block -11% and Pin1 inh 5%.
Nc1c(C(=O)O)cnc2c(-c3ccc(Cl)cc3)cnn12 was read as PGK inhibitor 32µM*, PI4K2A inh -9, PI5P4K alpha inh -84*, Tb PFK block -2%, Pin1 inh -1% and ADP-Glo interf -1%.
`COCCOC(=O)c1[nH]c2c(c1C)C(=O)CC(c1ccco1)C2` (stereo unspecified) gave PGK inhibitor -27%, PI4K2A inh -23, PI5P4K alpha inh -55*, Tb PFK block inconclusive, Pin1 inh inconclusive and ADP-Glo interf -9%.
Screening CCCCOc1ccc(C(C)NC(=O)CCS(=O)(=O)Cc2ccccc2F)cc1 (stereo unspecified) returned PGK inhibitor 4%, PI4K2A inh -3, PI5P4K alpha inh 21, Tb PFK block 1% and Pin1 inh -1%.
COc1cc(/C=C2\CCCc3c2nc2ccccc2c3C(=O)O)cc(OC)c1O was read as PGK inhibitor -5%, PI4K2A inh -5, PI5P4K alpha inh -12, Tb PFK block inconclusive and Pin1 inh -17%.
For NC(=O)c1c(NC(=O)C2CC=CCC2C(=O)O)sc2c1CCCCC2 (stereo unspecified) the results were PGK inhibitor inconclusive, PI4K2A inh 1, PI5P4K alpha inh -53*, Tb PFK block inconclusive, Pin1 inh inconclusive and ADP-Glo interf -3%.
For CCCCNS(=O)(=O)CCNCc1ccc(OC)cc1 the results were PGK inhibitor -2%, PI4K2A inh -4, PI5P4K alpha inh 2, Tb PFK block -1% and Pin1 inh 6%.
`CCc1ccc(S(=O)(=O)/N=C2\C=CC(=O)c3ccccc32)cc1` gave Tb PFK block -13%.
O=C(Nc1sc2c(c1C(=O)O)CCC2)c1ccccc1Cl was read as PGK inhibitor -3%, PI4K2A inh -1, PI5P4K alpha inh -59*, Tb PFK block 0%, Pin1 inh 1% and ADP-Glo interf -8%.
`CS(=O)(=O)c1ccc(C(=O)Nc2nc(-c3ccco3)c(-c3ccco3)s2)cc1` gave PGK inhibitor -2%, PI4K2A inh inconclusive, PI5P4K alpha inh -84*, Tb PFK block inconclusive and ADP-Glo interf 4%.
`COc1ccccc1NCCC(=O)OCC(=O)NCc1ccco1` gave PGK inhibitor inconclusive, PI4K2A inh -3, PI5P4K alpha inh -60*, Tb PFK block inconclusive, Pin1 inh inconclusive and ADP-Glo interf 0%.
For O=C(CSC1=NCCS1)NCc1ccco1 the results were PGK inhibitor -9%, PI4K2A inh -17, PI5P4K alpha inh -54*, Tb PFK block -5%, Pin1 inh 2% and ADP-Glo interf 1%.
For N#Cc1c(-c2ccc(F)cc2)cc(-c2cccnc2)nc1N the results were PGK inhibitor -2%, PI4K2A inh 4, PI5P4K alpha inh -9, Tb PFK block 1% and Pin1 inh 12%.

Bioassay records (PubChem)
